# Many of the other results were omitted from the sample, so the strongest signals are more common in it than they were.
# B1: PX14375l-pdi-526-25-526 (Parabacteroides distasonis) (protein)
# chain: DEEPKSTLTDVAYYKTQSQMESNVNYLYRTGAIGSYVDFGSAYIGPFASIQEELTGYFSNSYEGQEIVCRYTRELTRQQNTMQLASKMDKVWDDCYRGINVANGAIKHMPEVPMDQATADRLTAEAKFFRAFNYFYLVKTFGAVPFYTDPYELAENMELPRTETSTIYNQIESDLKDAMNVLPEATFAANGHRITKYVAAMTLTDVYMYQHKYAEAAETVRIVVNSNHKLTTNDDLAMNSAFNKLRSTDDLDEAIYAYEYDNQISPSNWLPTYAFDGDASSNGLFGTYAITQKVHGPNDRYLNIYESNDLRRQPNQFYHWTYTNPKTGKVWNSVGNAACCWYYYDEDALLTTGRGTKDWNVYRYAEALLDAAESIAQSTGVTAEAAGYLAQVKARANMEGKTAAEIASSLQSMGKQAFIEECWTERLRELPLEFKMWDMCVRTGMFPNISETTPGQVTYIPLVGAKNASGATIKESDLLWPLSVNEIQRNPSLTQNEGYSAK
# What was measured:
# Assay in all cases: glycan array binding signal (z-score within array); higher = stronger binding
# Settings in all cases: glycan notation: IUPAC condensed, linker removed
# [1] = target: Gal(b1-4)GlcNAc(b1-3)Gal(b1-4)GlcNAc(b1-2)[Gal(b1-4)GlcNAc(b1-3)Gal(b1-4)GlcNAc(b1-6)]Man(a1-6)[Gal(b1-4)GlcNAc(b1-3)Gal(b1-4)GlcNAc(b1-2)Man(a1-3)]Man(b1-4)GlcNAc(b1-4)[Fuc(a1-6)]GlcNAc
# How it was run: (§1)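 The binding signal is a Z-score computed within each array and averaged over linkers. Arrays of the same protein sequence at different concentrations or buffers were also averaged together. Data originate from 3228 arrays in the Consortium for Functional Glycomics database, kept only where the protein sequence was available.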
# [2] = target: Gal(b1-4)GlcNAc(b1-3)Gal(b1-4)GlcNAc(b1-3)Gal(b1-4)GlcNAc(b1-3)Gal(b1-4)GlcNAc(b1-2)Man(a1-3)[Gal(b1-4)GlcNAc(b1-3)Gal(b1-4)GlcNAc(b1-3)Gal(b1-4)GlcNAc(b1-3)Gal(b1-4)GlcNAc(b1-2)Man(a1-6)]Man(b1-4)GlcNAc(b1-4)GlcNAc
# How it was run: as §1
# [3] = target: Gal(b1-4)GlcNAc(b1-3)[GlcNAc(b1-6)]Gal(b1-4)GlcNAc
# How it was run: as §1
# [4] = target: Gal3S(b1-3)[Fuc(a1-4)]GlcNAc
# How it was run: as §1
# [5] = target: Gal6S(b1-3)GlcNAc6S
# How it was run: as §1
# [6] = target: Gal6S(b1-4)GlcNAc
# How it was run: as §1
# [7] = target: GalNAc(b1-4)GlcNAc(b1-2)Man(a1-3)[GalNAc(b1-4)GlcNAc(b1-2)Man(a1-6)]Man(b1-4)GlcNAc(b1-4)GlcNAc
# How it was run: as §1
# [8] = target: GalNAc3S(b1-4)GlcNAc
# How it was run: as §1
# [9] = target: GlcNAc(b1-2)Man(a1-3)[GlcNAc(b1-2)Man(a1-6)]Man(b1-4)GlcNAc(b1-4)GlcNAc
# How it was run: as §1
# [10] = target: GlcNAc(b1-3)Gal(b1-4)GlcNAc(b1-3)Gal(b1-4)GlcNAc(b1-3)Gal(b1-4)GlcNAc(b1-2)Man(a1-3)[GlcNAc(b1-3)Gal(b1-4)GlcNAc(b1-3)Gal(b1-4)GlcNAc(b1-3)Gal(b1-4)GlcNAc(b1-2)Man(a1-6)]Man(b1-4)GlcNAc(b1-4)GlcNAc
# How it was run: as §1
# [11] = target: GlcNAc(b1-3)[GlcNAc(b1-6)]GalNAc
# How it was run: as §1
# [12] = target: GlcNAc(b1-4)GlcNAc(b1-4)GlcNAc(b1-4)GlcNAc(b1-4)GlcNAc
# How it was run: as §1
# [13] = target: Man(a1-2)Man(a1-3)[Man(a1-2)Man(a1-6)]Man
# How it was run: as §1
# [14] = target: Man(a1-2)Man(a1-3)[Man(a1-6)]Man(a1-6)[Man(a1-2)Man(a1-3)]Man(b1-4)GlcNAc(b1-4)GlcNAc
# How it was run: as §1
# [15] = target: Neu5Ac(a2-3)Gal(b1-4)GlcNAc(b1-2)Man(a1-3)[GlcNAc(b1-4)][Neu5Ac(a2-3)Gal(b1-4)GlcNAc(b1-2)Man(a1-6)]Man(b1-4)GlcNAc(b1-4)GlcNAc
# How it was run: as §1
# [16] = target: Neu5Ac(a2-3)Gal(b1-4)GlcNAc(b1-2)Man(a1-3)[Neu5Ac(a2-6)Gal(b1-4)GlcNAc(b1-2)Man(a1-6)]Man(b1-4)GlcNAc(b1-4)GlcNAc
# How it was run: as §1
# [17] = target: Neu5Ac(a2-3)Gal(b1-4)GlcNAc(b1-3)[Neu5Ac(a2-3)Gal(b1-4)GlcNAc(b1-6)]GalNAc
# How it was run: as §1
# [18] = target: Neu5Ac(a2-3)Gal(b1-4)[Fuc(a1-3)]GlcNAc(b1-3)Gal(b1-4)GlcNAc
# How it was run: as §1
# [19] = target: Neu5Ac(a2-6)Gal(b1-4)Glc
# How it was run: as §1
# [20] = target: Neu5Ac(a2-6)GalNAc(b1-4)GlcNAc6S
# How it was run: as §1
# [21] = target: Neu5Ac(a2-8)Neu5Ac(a2-8)Neu5Ac(a2-3)Gal(b1-4)Glc
# How it was run: as §1
# [22] = target: Neu5Ac(a2-8)Neu5Gc(a2-3)Gal(b1-4)GlcNAc
# How it was run: as §1
# [23] = target: Neu5Gc(a2-8)Neu5Ac(a2-3)Gal(b1-4)GlcNAc
# How it was run: as §1
# [24] = target: Neu5Gc(a2-8)Neu5Gc(a2-3)Gal(b1-4)GlcNAc(b1-3)Gal(b1-4)GlcNAc
# How it was run: as §1
binder,measurement,setting,value
B1,glycan array binding signal (z-score),[1],0.091
same,glycan array binding signal (z-score),[2],16.7
same,glycan array binding signal (z-score),[3],-0.154
same,glycan array binding signal (z-score),[4],-0.094
same,glycan array binding signal (z-score),[5],9.53
same,glycan array binding signal (z-score),[6],-0.026
same,glycan array binding signal (z-score),[7],-0.068
same,glycan array binding signal (z-score),[8],-0.071
same,glycan array binding signal (z-score),[9],-0.225
same,glycan array binding signal (z-score),[10],-0.168
same,glycan array binding signal (z-score),[11],-0.1
same,glycan array binding signal (z-score),[12],-0.095
same,glycan array binding signal (z-score),[13],-0.022
same,glycan array binding signal (z-score),[14],-0.236
same,glycan array binding signal (z-score),[15],-0.214
same,glycan array binding signal (z-score),[16],-0.134
same,glycan array binding signal (z-score),[17],-0.205
same,glycan array binding signal (z-score),[18],0.129
same,glycan array binding signal (z-score),[19],0.019
same,glycan array binding signal (z-score),[20],0.114
same,glycan array binding signal (z-score),[21],-0.12
same,glycan array binding signal (z-score),[22],2.74
same,glycan array binding signal (z-score),[23],-0.206
same,glycan array binding signal (z-score),[24],-0.201
